Laboratory results: ChEMBL document CHEMBL4296182, “CO-ADD screening of NIH NCI Diversity Set V”
For part of these data: Entries with a potency or affinity are not part of this list.

Tests used:
Staphylococcus aureus = experiment: Antibacterial activity against Staphylococcus aureus MRSA ATCC 43300 (CO-ADD:GP_020); MIC in CAMBH media using NBS plates, by Resazurin F(560/590); assay type: functional; conditions: Concentration 20 uM, ASSAY_TEST Inhibition of Bacterial Growth, detection method Resazurin, Fluorescence (ex560/em590), MEDIA CAMHB, plate type 384well, CORNING #3640, time 18 hr
Acinetobacter baumannii = experiment: Antibacterial activity against Acinetobacter baumannii ATCC 19606 (CO-ADD:GN_034); MIC in CAMBH media using NBS plates, by Resazurin F(560/590); assay type: functional; conditions: Concentration 20 uM, ASSAY_TEST Inhibition of Bacterial Growth, detection method Resazurin, Fluorescence (ex560/em590), MEDIA CAMHB, plate type 384well, CORNING #3640, time 18 hr
Escherichia coli = experiment: Antibacterial activity against Escherichia coli ATCC 25922 (CO-ADD:GN_001); MIC in CAMBH media using NBS plates, by Resazurin F(560/590); assay type: functional; conditions: Concentration 20 uM, ASSAY_TEST Inhibition of Bacterial Growth, detection method Resazurin, Fluorescence (ex560/em590), MEDIA CAMHB, plate type 384well, CORNING #3640, time 18 hr
Klebsiella pneumoniae = conditions: Concentration 20 uM; ASSAY_TEST Inhibition of Bacterial Growth; detection method Absorption (OD600); MEDIA CAMHB; plate type 384well; NBS; CORNING #3640; time 18 hr
Candida albicans = conditions: 20 µM
Cryptococcus neoformans = conditions: Concentration 20 uM; ASSAY_TEST Inhibition of Fungal Growth; detection method Resazurin; Absorption (OD600-OD570); plate type 384well; NBS; CORNING #3640

Compound | Inhibition (Staphylococcus aureus) | Inhibition (Acinetobacter baumannii) | Inhibition (Escherichia coli) | Inhibition (Klebsiella pneumoniae) | Inhibition (Candida albicans) | Inhibition (Cryptococcus neoformans)
O=c1cccc2n1C[C@H]1C[C@@H]2CN2CCCC[C@@H]12 | 6.92% | -12.51% | 5.34% | 8.7% | -0.36% | -3.93%
O=C(O)CN1C(=O)CN=C(c2ccccn2)c2cc(Cl)ccc21 | 15.35% | 8.33% | -0.79% | 10.65% | 1.18% | 0%
CN1CCc2cc3c(cc2C1)OCO3 | -5.07% | -14.77% | 11.12% | 3.04% | 1.35% | -8.47%
CC1CC(C)OP(=O)(OCCC#N)O1 (stereo unspecified) | 11.79% | -12.84% | 9.51% | 9.69% | -4.51% | -8.12%
Cn1cc(C=O)c2nccnc21 | 0.99% | -3.72% | -9.44% | 3.85% | 1.67% | 2.98%
CC1(C)NC(=S)C(C)(C)N1N=O | 8.42% | -13.11% | 8.85% | 8.33% | 5.47% | -2.68%
CN1C2CCC1[C@@H](COC(=O)c1ccccc1)[C@@H](O)C2 (stereo partly specified) | 0.35% | 15.38% | -10.56% | 17.19% | 4.47% | -7.25%
CS(=O)(=O)O.O=C1CCC2(O)[C@@H]3Cc4ccc(O)c5c4[C@]2(CCN3Cc2ccoc2)C1O5 (stereo partly specified) | 1.32% | -2.4% | -2.68% | 10.23% | 1.48% | -6.77%
C=CCCC1(C2=CCCCC2)C(=O)NC(=O)NC1=O | 0.11% | -12.21% | 7.91% | 12.33% | 3.67% | -8.53%
CC12CCC3C(CCC4Cc5[nH]c6ccccc6c5CC43C)C1CCC2O (stereo unspecified) | -0.19% | -0.61% | 16.15% | 10.81% | -1.61% | -15.22%
COc1cc(C=C2C(=O)NC(=O)NC2=O)ccc1O | 11.9% | 5.89% | 0.28% | 15.76% | 1.49% | -7.52%
N=C(N)N/N=C/c1c(Cl)cccc1Cl [GUANABENZ] | 5.03% | -12.8% | 13.45% | 13.62% | -0.73% | -12.66%
CNC(=O)Oc1c(O)ccnc1C | 3.2% | -15.53% | 4.87% | 2.24% | 5.45% | -9.19%
CCc1cc2c(cc1-c1csc(CC(=N)NO)n1)C(C)(C)CCC2(C)C | 9.42% | 7.35% | -22.59% | 1.69% | 7.1% | 24.54%
O=c1cccc2n1C[C@H]1CNC[C@H]2C1 | 0.43% | -9.28% | 4.51% | 2.72% | 0.25% | -10.24%
CCOP(=O)(OCC)/C(C#N)=C/c1ccc(-c2ccc(F)cc2F)o1 | 7.13% | -5.44% | 9.56% | 5.2% | 10.3% | -6.44%
COc1ccccc1NC(=O)Oc1cccc(OC(=O)c2ccccc2)c1 | 4.53% | -1.36% | -8.4% | 19.47% | 8.34% | -0.97%
O=C(CF)N(O)c1ccc(/C=C/c2ccccc2)cc1 | -10.86% | -11.91% | 10.97% | 1.67% | 12.6% | -7.92%
Cc1ccc(N2C(=O)C(=CN)C(=O)N(c3ccc(C)cc3)C2=O)cc1 | 17.58% | 4.93% | 4.14% | 11.65% | -1.3% | -7.68%
c1cncc(C2Nc3cccc4cccc(c34)N2)c1 | -23.65% | -11.45% | -11.57% | 4.78% | 10.3% | 30.98%
CC(CC(C#N)(c1ccccc1)c1ccccc1)N1CCCCC1 (stereo unspecified) | -22.27% | -8.26% | -18.71% | 1.48% | 0.01% | 28.3%
O=[N+]([O-])c1cc([As](=O)(O)c2ccc(O)c([N+](=O)[O-])c2)ccc1O | 9.78% | 5.09% | 4.17% | 5.87% | -1.08% | -7.3%
CC(C)OC1CCCC(O)C1CC(=O)O (stereo unspecified) | 1.66% | -13.22% | 6.88% | -1.53% | -0.2% | -7.06%

Compound | Inhibition (Staphylococcus aureus) | Inhibition (Acinetobacter baumannii) | Inhibition (Escherichia coli) | Inhibition (Klebsiella pneumoniae) | Inhibition (Candida albicans) | Inhibition (Cryptococcus neoformans)
O=C1CCCN1CC#CCN1CCCC1 [OXOTREMORINE] | -8.85% | 7.42% | 9.1% | 1.39% | 0.18% | -12.14%
NC(=O)c1ccc(C(=O)Nc2ccc([As](=O)(O)O)cc2)cc1 | 11.66% | 7.33% | 15.44% | 11.59% | -0.15% | -8.21%
c1cnc2c(c1)ccc1ncccc12 | 9.5% | -5.64% | 9.97% | 12.45% | 0.86% | -4.19%
CC12CCC3C(CC=C4CC(O)CCC43C)C1C/C(=C\N1CCCC1)C2=O (stereo unspecified) | 1.08% | 21.07% | 1.6% | 23.67% | -3.81% | -14.08%
CCC(CO)NC(=O)C1C=C2c3cccc4[nH]cc(c34)CC2N(C)C1 (stereo unspecified) | 1.02% | 14.09% | -11.63% | 10.28% | -0.04% | 5.57%
COc1ccccc1[As](=O)(O)CC(O)COc1ccc(Cl)cc1Cl (stereo unspecified) | 12.48% | -14.57% | 17.37% | 8.74% | -1.45% | -2.68%
COc1ccc(OC(=O)Nc2ccc([N+](=O)[O-])cc2OC)cc1 | 18.29% | 11.17% | 1.72% | 8.07% | -1.5% | -6.88%
COc1cc(OC)cc(C2(C#N)CCN(C)CC2)c1 | 3.06% | 10.25% | -15.21% | 17.67% | 8.63% | 25.01%
CC[C@@]1(O)C(=O)OCc2c1cc1n(c2=O)Cc2cc3c(N)cccc3nc2-1 [9-AMINOCAMPTOTHECIN] | 34.7% | -5.64% | 12.69% | 8.25% | 4.9% | -6.8%
O=C1NC(=O)C(=Cc2ccc3ccccc3c2)C(=O)N1 | 0.11% | 10.33% | -2.67% | 19.68% | 25.6% | -7.82%
N#CC12CNCC1CN=N2 (stereo unspecified) | 10.47% | 1.05% | -13.15% | 8.95% | 1.04% | 19.07%
C[C@H]1CC[C@@]2(C)[C@@H](CC[C@@H]3[C@@H]2CC[C@]2(C)[C@@H](O)CC[C@@H]32)C1 | 19.61% | 5.34% | 2.81% | 23.84% | 9.51% | -1.26%
CN1C(=O)CC[C@@]2(C)C1=CC[C@@H]1[C@@H]2CC[C@@]2(C)[C@H]1CC[C@]2(C)O | 8.7% | -5.24% | 22.22% | 11.27% | -0.13% | -18.95%
CC(=O)Nc1cc([As](=O)(O)O)ccc1O [ACETARSONE] | 12.71% | 13.01% | 0.28% | 16.86% | 1.06% | -8.45%
[Cl-].c1ccc(-c2nn(-c3ccccc3)[n+](-c3ccccc3)n2)cc1 [TETRAZOLIUM RED] | -10.8% | -19.48% | 7.25% | 5.91% | 0.89% | -6.85%
Cc1c(CCN)ccc2c1[nH]c1ccccc12 | 5.19% | -3.14% | 0.87% | 4.23% | 0.65% | -5.14%
ClC1=C(Cl)C(Cl)=C(Cl)C1=C/C=C/c1ccccc1 | -15.24% | -5.13% | -15.65% | 6.7% | 5.69% | 2.88%
CCOC(=O)c1ccc2nc(-c3ccc(S(=O)(=O)F)cc3)cc(O)c2c1 | 10.74% | 13.99% | 0.41% | 7.81% | 1.06% | -10.46%
O=C(OC1CCCCC1)c1ccccc1C(=O)OC1CCCCC1 | -2.45% | -19.72% | -0.16% | 3.51% | 7.38% | -2.99%
Cc1cc(OCCN2CC2)c2ccccc2n1 | 14.36% | -8.46% | 11.83% | 5.11% | -2.14% | -8.85%
Cc1ccc2cc3c(ccc4ccccc43)c3c2c1CC3 [3-METHYLCHOLANTHRENE] | 32.91% | -6.45% | 10.1% | -1.21% | 1.03% | 3.35%
CCC1CN1P(=O)(Oc1ccc(Cl)cc1)N1CC1CC (stereo unspecified) | 5.27% | -3.62% | 11.85% | 2.63% | 4.31% | -4.87%
CCOP(=O)(OCC)/C(C#N)=C/c1ccc(Br)cc1 | 9.27% | 13.14% | 8.82% | 9.61% | 2.02% | -11.15%
